{"source": "PubChem BioAssay (NCATS)", "note": "Records with an inconclusive call do not appear. Active and inactive are the calls of the source. Calls come from the whole dose curve; as a rule, active = well fitted activation curve with a large enough effect in the main read-out, with a control signal flat (not every such curve was filed as active); inconclusive = small, poorly fitted or top-dose-only effect, or effect the other way, or a change in a side signal; inactive = flat fitted curve, though single readings scatter.", "data": [{"target": "3',5'-cyclic-AMP phosphodiesterase 4B (Homo sapiens) (UniProt Q07343)", "sequence (Q07343 whole entry, looked up)": "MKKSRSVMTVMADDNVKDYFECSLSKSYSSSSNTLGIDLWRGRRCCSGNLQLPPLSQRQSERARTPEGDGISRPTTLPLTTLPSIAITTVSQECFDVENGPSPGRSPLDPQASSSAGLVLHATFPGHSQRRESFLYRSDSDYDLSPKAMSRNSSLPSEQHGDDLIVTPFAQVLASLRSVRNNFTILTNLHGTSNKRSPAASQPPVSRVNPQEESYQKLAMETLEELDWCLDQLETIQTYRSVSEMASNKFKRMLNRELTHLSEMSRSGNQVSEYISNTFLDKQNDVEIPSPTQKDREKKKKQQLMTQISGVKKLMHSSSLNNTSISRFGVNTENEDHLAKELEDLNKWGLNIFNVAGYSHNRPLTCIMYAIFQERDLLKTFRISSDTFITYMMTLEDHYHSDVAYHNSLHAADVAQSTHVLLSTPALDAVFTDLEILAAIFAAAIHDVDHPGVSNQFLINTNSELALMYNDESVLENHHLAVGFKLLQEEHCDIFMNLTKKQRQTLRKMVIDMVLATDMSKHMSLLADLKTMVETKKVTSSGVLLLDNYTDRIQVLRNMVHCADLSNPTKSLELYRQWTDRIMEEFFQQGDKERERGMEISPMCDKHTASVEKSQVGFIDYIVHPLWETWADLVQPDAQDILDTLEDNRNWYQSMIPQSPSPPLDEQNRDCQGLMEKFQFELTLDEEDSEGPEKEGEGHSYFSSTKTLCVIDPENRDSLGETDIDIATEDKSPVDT", "assay": "qHTS Assay for Inhibitors of PDE-IV (AID 607)", "conditions": "HEK293 ACTOne CNG channel cells, membrane potential fluorescence; series mostly up to 22.9 µM", "procedure,_shortened": "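ACTOne HEK293 cells carry a modified cAMP-gated CNG channel and express endogenous PDE4; plated 1000 cells/well, compounds up to 22.9 uM final. Membrane-potential dye fluorescence (ex 535/em 590) was read; parental cells received 10 uM forskolin + 100 uM RO 20-1724.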", "values": [{"molecule": "CC(=O)SC[C@@H](Cc1ccccc1)C(=O)NCC(=O)OCc1ccccc1", "outcome": "inactive"}, {"molecule": "CC[N+](C)(CC)CCOC(=O)C1c2ccccc2Oc2ccccc21", "outcome": "inactive"}, {"molecule": "NS(=O)(=O)c1ccc(C(=O)O)cc1", "outcome": "inactive"}, {"molecule": "CN/C(=C\\[N+](=O)[O-])NCCSCc1csc(CN(C)C)n1", "outcome": "inactive"}, {"molecule": "C[C@@H]1CCC[C@H](C)N1", "outcome": "inactive"}, {"molecule": "Cc1c(NC(C)C)c(=O)n(-c2ccccc2)n1C", "outcome": "inactive"}, {"molecule": "CN(C(=O)c1c(O)c2ccccc2n(C)c1=O)c1ccccc1", "outcome": "inactive"}, {"molecule": "O=C(Cn1ccnc1[N+](=O)[O-])NCCO", "outcome": "inactive"}, {"molecule": "O=C(O)c1ccccc1OP(=O)(O)O", "outcome": "inactive"}, {"molecule": "CC[N+](CC)(CC(=O)Nc1c(C)cccc1C)Cc1ccccc1", "outcome": "inactive"}, {"molecule": "Cn1c([N+](=O)[O-])cnc1COC(N)=O", "outcome": "inactive"}, {"molecule": "Cn1c(=O)c2c(ncn2CCO)n(C)c1=O", "outcome": "inactive"}, {"molecule": "NC(N)=NS(=O)(=O)c1ccc(N)cc1", "outcome": "inactive"}, {"molecule": "CCCCC1(COC(=O)CCC(=O)O)C(=O)N(c2ccccc2)N(c2ccccc2)C1=O", "outcome": "inactive"}, {"molecule": "CN1C(C)(C)CCCC1(C)C", "outcome": "inactive"}, {"molecule": "COc1ccc2cc(CCC(C)=O)ccc2c1", "outcome": "inactive"}, {"molecule": "Cc1cc(NC(=O)C2=C(O)c3ccccc3S(=O)(=O)N2C)no1", "outcome": "inactive"}, {"molecule": "NC(=O)CC[C@@H](N)C(=O)O", "outcome": "inactive"}, {"molecule": "O=C(O)c1ccccc1C(=O)Nc1ccc(S(=O)(=O)Nc2nccs2)cc1", "outcome": "inactive"}]}]}
